Data taken from the supplement of paper PMC8728848.
Many of the other results were omitted from the sample, so the strongest signals are more common in it than they were.

Legend:
Experiment in all cases: glycan array binding signal (z-score within array); higher = stronger binding
Settings in all cases: glycan notation: IUPAC condensed, linker removed
[1] = biological target: Fuc(a1-2)Gal(b1-3)GalNAc(b1-4)[Neu5Ac(a2-3)]Gal(b1-4)Glc
Method in brief: (§1)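 Columns mapping to the same glycan were averaged after glycan names were converted to IUPAC-condensed notation. The data come from 3228 arrays in the Consortium for Functional Glycomics database, limited to those with an available protein sequence. Binding is reported as a within-array Z-score averaged across arrays of one protein sequence and across linkers.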

[2] = biological target: Fuc(a1-2)Gal(b1-3)GlcNAc6S
Method in brief: as §1

[3] = biological target: Fuc(a1-2)Gal(b1-3)[Fuc(a1-4)]GlcNAc(b1-2)Man(a1-3)[Fuc(a1-2)Gal(b1-3)[Fuc(a1-4)]GlcNAc(b1-2)Man(a1-6)]Man(b1-4)GlcNAc(b1-4)GlcNAc
Method in brief: as §1

[4] = biological target: Fuc(a1-2)[Gal(a1-3)]Gal(b1-3)GlcNAc
Method in brief: as §1

[5] = biological target: Fuc(a1-2)[Gal(a1-3)]Gal(b1-4)[Fuc(a1-3)]GlcNAc(b1-3)GalNAc
Method in brief: as §1

[6] = biological target: Fuc(a1-2)[GalNAc(a1-4)]Gal(b1-4)GlcNAc
Method in brief: as §1

[7] = biological target: Fuc(a1-3)[Gal(b1-4)]GlcNAc(b1-2)Man(a1-3)[Fuc(a1-3)[Gal(b1-4)]GlcNAc(b1-2)Man(a1-6)]Man(b1-4)GlcNAc(b1-4)[Fuc(a1-6)]GlcNAc
Method in brief: as §1

[8] = biological target: Fuc(a1-3)[Gal3S(b1-4)]GlcNAc6S
Method in brief: as §1

[9] = biological target: Gal(a1-3)Gal(b1-4)[Fuc(a1-3)]GlcNAc(b1-2)Man(a1-3)[Gal(a1-3)Gal(b1-4)[Fuc(a1-3)]GlcNAc(b1-2)Man(a1-6)]Man(b1-4)GlcNAc(b1-4)GlcNAc
Method in brief: as §1

[10] = biological target: Gal(a1-4)Gal(b1-4)GlcNAc(b1-3)Gal(b1-4)Glc
Method in brief: as §1

[11] = biological target: Gal(b1-3)Gal(b1-4)GlcNAc(b1-2)Man(a1-3)[Gal(b1-3)Gal(b1-4)GlcNAc(b1-2)Man(a1-6)]Man(b1-4)GlcNAc(b1-4)GlcNAc
Method in brief: as §1

[12] = biological target: Gal(b1-4)GlcNAc(b1-2)Man(a1-3)Man(b1-4)GlcNAc(b1-4)GlcNAc
Method in brief: as §1

[13] = biological target: Gal(b1-4)GlcNAc(b1-2)Man(a1-3)[Gal(b1-4)GlcNAc(b1-2)][GlcNAc(b1-4)]Man(b1-4)GlcNAc(b1-4)GlcNAc
Method in brief: as §1

[14] = biological target: Gal(b1-4)GlcNAc(b1-2)Man(a1-3)[Man(a1-6)]Man(b1-4)GlcNAc(b1-4)GlcNAc
Method in brief: as §1

[15] = biological target: Gal(b1-4)GlcNAc(b1-2)Man(a1-6)[Man(a1-3)]Man(b1-4)GlcNAc(b1-4)GlcNAc
Method in brief: as §1

[16] = biological target: Gal(b1-4)GlcNAc(b1-2)[Gal(b1-4)GlcNAc(b1-6)]Man(a1-6)[Gal(b1-4)GlcNAc(b1-2)Man(a1-3)]Man(b1-4)GlcNAc(b1-4)[Fuc(a1-6)]GlcNAc
Method in brief: as §1

Gal(b1-6)Gal = biological target: Gal(b1-6)Gal
Method in brief: as §1

Gal3S6S(b1-4)GlcNAc6S = biological target: Gal3S6S(b1-4)GlcNAc6S
Method in brief: as §1

Gal6S(b1-3)GlcNAc = biological target: Gal6S(b1-3)GlcNAc
Method in brief: as §1

Gal6S(b1-4)GlcNAc6S = biological target: Gal6S(b1-4)GlcNAc6S
Method in brief: as §1

GalNAc(b1-3)GalNAc = biological target: GalNAc(b1-3)GalNAc
Method in brief: as §1

GlcA(b1-3)Gal = biological target: GlcA(b1-3)Gal
Method in brief: as §1

[17] = biological target: GlcNAc(a1-4)Gal(b1-4)GlcNAc
Method in brief: as §1

[18] = biological target: GlcNAc(a1-4)Gal(b1-4)GlcNAc(b1-3)Gal(b1-4)GlcNAc(b1-3)Gal(b1-4)GlcNAc
Method in brief: as §1

[19] = biological target: GlcNAc(b1-4)GlcNAc(b1-4)GlcNAc(b1-4)GlcNAc(b1-4)GlcNAc
Method in brief: as §1

[20] = biological target: Man(a1-2)Man(a1-3)[Man(a1-2)Man(a1-6)]Man(a1-6)[Man(a1-2)Man(a1-2)Man(a1-3)]Man
Method in brief: as §1

[21] = biological target: Man(a1-3)[Man(a1-6)]Man(a1-6)[Man(a1-2)Man(a1-3)]Man(b1-4)GlcNAc(b1-4)GlcNAc
Method in brief: as §1

[22] = biological target: Man(a1-3)[Man(a1-6)]Man(b1-4)GlcNAc(b1-4)GlcNAc
Method in brief: as §1

[23] = biological target: Man(a1-3)[Man(a1-6)]Man(b1-4)GlcNAc(b1-4)[Fuc(a1-6)]GlcNAc
Method in brief: as §1

[24] = biological target: Neu5Ac(a2-3)Gal(b1-3)GlcNAc(b1-3)Gal(b1-3)GlcNAc
Method in brief: as §1

[25] = biological target: Neu5Ac(a2-3)Gal(b1-3)GlcNAc(b1-6)GalNAc
Method in brief: as §1

[26] = biological target: Neu5Ac(a2-3)Gal(b1-4)GlcNAc(b1-2)Man(a1-3)[Neu5Ac(a2-6)Gal(b1-4)GlcNAc(b1-2)Man(a1-6)]Man(b1-4)GlcNAc(b1-4)GlcNAc
Method in brief: as §1

[27] = biological target: Neu5Ac(a2-3)Gal(b1-4)GlcNAc(b1-3)Gal(b1-3)GlcNAc
Method in brief: as §1

[28] = biological target: Neu5Ac(a2-3)Gal(b1-4)GlcNAc(b1-3)Gal(b1-4)GlcNAc(b1-3)Gal(b1-4)GlcNAc
Method in brief: as §1

[29] = biological target: Neu5Ac(a2-6)Gal(b1-4)GlcNAc(b1-2)Man(a1-3)Man(b1-4)GlcNAc(b1-4)GlcNAc
Method in brief: as §1

[30] = biological target: Neu5Ac(a2-6)Gal(b1-4)GlcNAc(b1-2)Man(a1-6)[Gal(b1-4)GlcNAc(b1-2)Man(a1-3)]Man(b1-4)GlcNAc(b1-4)GlcNAc
Method in brief: as §1

[31] = biological target: Neu5Ac(a2-6)Gal(b1-4)GlcNAc(b1-2)Man(a1-6)[Man(a1-3)]Man(b1-4)GlcNAc(b1-4)GlcNAc
Method in brief: as §1

[32] = biological target: Neu5Ac(a2-8)Neu5Ac(a2-8)Neu5Ac(a2-3)Gal(b1-4)Glc
Method in brief: as §1

B1: Morniga (Morus nigra) (protein)
chain: MAGTSTNTQTTGTSQTVEVGLWGGPGGNAWDDGSYTGIREINLSHGDAIGAFSVIYDLNGQPFTGPTHPGNEPSFKTVKITLDFPNEFLVSVSGYTGVLPRLATGKDVIRSLTFKTNKKTYGPYGKEEGTPFSLPIENGLIVGFKGRSGFVVDAIGVHLS
- glycan array binding signal (z-score) [1]: -0.335
- glycan array binding signal (z-score) [2]: -0.321
- glycan array binding signal (z-score) [3]: -0.19
- glycan array binding signal (z-score) [4]: -0.332
- glycan array binding signal (z-score) [5]: -0.329
- glycan array binding signal (z-score) [6]: -0.34
- glycan array binding signal (z-score) [7]: -0.304
- glycan array binding signal (z-score) [8]: -0.324
- glycan array binding signal (z-score) [9]: 0.347
- glycan array binding signal (z-score) [10]: -0.341
- glycan array binding signal (z-score) [11]: 4.04
- glycan array binding signal (z-score) [12]: 4.3
- glycan array binding signal (z-score) [13]: 1.41
- glycan array binding signal (z-score) [14]: 4.49
- glycan array binding signal (z-score) [15]: 4.24
- glycan array binding signal (z-score) [16]: 1.6
- glycan array binding signal (z-score) (Gal(b1-6)Gal): -0.326
- glycan array binding signal (z-score) (Gal3S6S(b1-4)GlcNAc6S): -0.316
- glycan array binding signal (z-score) (Gal6S(b1-3)GlcNAc): -0.338
- glycan array binding signal (z-score) (Gal6S(b1-4)GlcNAc6S): -0.337
- glycan array binding signal (z-score) (GalNAc(b1-3)GalNAc): -0.327
- glycan array binding signal (z-score) (GlcA(b1-3)Gal): -0.333
- glycan array binding signal (z-score) [17]: -0.296
- glycan array binding signal (z-score) [18]: -0.327
- glycan array binding signal (z-score) [19]: -0.335
- glycan array binding signal (z-score) [20]: -0.327
- glycan array binding signal (z-score) [21]: 4.19
- glycan array binding signal (z-score) [22]: 5.03
- glycan array binding signal (z-score) [23]: 4.02
- glycan array binding signal (z-score) [24]: -0.332
- glycan array binding signal (z-score) [25]: -0.299
- glycan array binding signal (z-score) [26]: 2.56
- glycan array binding signal (z-score) [27]: -0.325
- glycan array binding signal (z-score) [28]: -0.342
- glycan array binding signal (z-score) [29]: 3.66
- glycan array binding signal (z-score) [30]: 3.24
- glycan array binding signal (z-score) [31]: 4.66
- glycan array binding signal (z-score) [32]: -0.334
